# Measured values taken from PubChem BioAssay.
# Calls of active or inactive are those of the source. Unless noted, no rule for the calls is given here.
# Columns and labels:
# [1] = compounds binding Alexa647 anti-His antibody – biochemical, small-molecule microarray, 635 nm fluorescence, artefact control for SMM control protein annotation, primary screen (AID 1128); settings: higher = more signal;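 also: score merges feature fluorescence with signal-to-noise for each printed compound spot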
# [2] = system: Human papillomavirus type 1a E7 protein (residues 1-88); test: HPV1a E7 small-molecule binders, primary screen, biochemical, small-molecule microarray, residues 1-88, 635 nm (AID 1129); settings: small-molecule microarray binding, fluorescence 635 nm; higher = more signal
# [3] = biological target: Focal adhesion kinase 1 (Homo sapiens) (UniProt Q05397); test: PTK2 protein binding on printed compound slides – biochemical, small-molecule microarray, 635/667 nm fluorescence, BSA, DTT, primary screen (AID 1130); settings: 635 nm fluorescence, higher = more signal;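 also: composite of spot emission at 667 nm and signal to noise over triplicate slides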
# [4] = system: Fibrinogen (Alexa647-labelled); test: Alexa647-fibrinogen binding to printed small molecules – biochemical, small-molecule microarray, 635/667 nm fluorescence, artefact control for SMM control-protein annotation, profiling panel (AID 1131); settings: fibrinogen-A647 binding fluorescence, higher = more signal;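 also: z-score merges 667 nm fluorescence with per-spot signal-to-noise over triplicate slides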
# [5] = biological target: Follistatin (Homo sapiens) (UniProt P19883); test: FST protein binding to printed compounds – biochemical, small-molecule microarray, 635/667 nm fluorescence, primary screen (AID 1132); settings: 635 nm fluorescence, higher = more signal
# [6] = biological target: Fibroblast growth factor 2 (Homo sapiens) (UniProt P09038); test: basic fibroblast growth factor binding to printed compounds – biochemical, small-molecule microarray, 635/667 nm fluorescence, primary screen (AID 1133); settings: FGF2, fluorescence 635/667, higher = more signal
# [7] = JC-1 mitochondrial potential readout, lung cancer cells – cell-based, A549, JC-1 fluorescence, basal, 24 h, 100 nL, profiling panel (AID 1138); settings: higher = more signal;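 also: A549 lung adenocarcinoma cells under basal conditions with no added stimulus; test concentration not given here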
# Lefty1 = Lefty1 protein binding to printed compounds – biochemical, small-molecule microarray, 635/667 nm fluorescence, primary screen (AID 1139); settings: fluorescence 635/667, higher = more signal
# [8] = system: wheat germ agglutinin (Triticum aestivum), Alexa647-labelled; test: Alexa647-WGA lectin binding to printed small molecules – biochemical, small-molecule microarray, 635/667 nm fluorescence, artefact control for SMM control-protein annotation, profiling panel (AID 1140); settings: WGA-A647 binding, 635 nm fluorescence, higher = more signal;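 also: score merges 667 nm feature emission with signal to noise over triplicate slides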
# [9] = biological target: Luciferin 4-monooxygenase (Photinus pyralis) (UniProt P08659); test: inhibition of purified Photinus pyralis luciferase – biochemical, luminescence, purified enzyme, 2006 set, primary screen (AID 1141); settings: purified firefly luciferase, SteadyGlo luminescence, 30 min; higher = more signal, called active from +8 up or from −8 down;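 also: cell-free assay with purified firefly luciferase at 100 ng per well in PBS; test concentration not given here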
# [10] = system: Wnt5a (protein binding on small-molecule microarray); test: small molecules binding Wnt5a protein – biophysical, small-molecule microarray, 635/667 nm fluorescence, primary screen (AID 1142); settings: 635 nm fluorescence, higher = more signal;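 also: fluorescence read at 667 nm with signal to noise per printed feature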
# [11] = ATP-based viability of Huh7 replicon cells – cell-based, CellTiter-Glo luminescence, basal, 48 h, cytotoxicity control for HCV replication inhibitor project, primary screen (AID 1143); settings: higher = more signal, called active from +8 up or from −8 down;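 also: Huh7 hepatoma cells carrying a hepatitis C replication reporter with no stimulus; test concentration not given here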
# [12] = Pseudomonas biofilm growth suppression – PAO1 strain, BacTiter-Glo luminescence, LB-PBS, primary screen (AID 1144); settings: P. aeruginosa PAO1 biofilm, 12 h, higher = more signal
# [13] = basal CRE-LacZ reporter activity in PC12 – cell-based, unstimulated, primary screen (AID 1145); settings: no forskolin, luminescence, 4.5 h, higher = more signal, called active from +8 up or from −8 down
# [14] = forskolin-driven CRE-LacZ activity in PC12 – cell-based, CRE-LacZ reporter, forskolin-stimulated, primary screen (AID 1146); settings: luminescence, 4.5 h, higher = more signal, called active from +8 up or from −8 down;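 also: PC12 cells with 6xCRE LacZ reporter stimulated by forskolin 10 µM; beta-galactosidase reporter signal reflecting CREB driven transcription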
# [15] = biological target: Streptavidin (Streptomyces avidinii) (UniProt P22629); test: compounds binding control protein streptavidin – biophysical, small-molecule microarray, 635/667 nm fluorescence, artefact control for SMM compound annotation, primary screen (AID 1147); settings: higher = more signal;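 also: signal reflects streptavidin binding to arrayed compounds as a control protein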
# [16] = probe aInhba binding on compound microarray – biochemical, small-molecule microarray, 635/667 nm fluorescence, primary screen (AID 1148); settings: higher = more signal;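 also: score merges 667nm spot fluorescence with signal-to-noise for antibody binding to printed compounds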
# Torsin-1A (Homo sapiens) [17] = biological target: Torsin-1A (Homo sapiens) (UniProt O14656); test: TOR1A wild-type binding on microarray – cell lysate, small-molecule microarray, lysate, 635/667 nm, primary screen (AID 1149); settings: COS7 hTOR1A-WT lysate, 635 nm fluorescence, higher = more signal
# Torsin-1A (Homo sapiens) [18] = biological target: Torsin-1A (Homo sapiens) (UniProt O14656); test: torsin A mutant lysate binding on microarrays – cell lysate, small-molecule microarray, COS7 lysate, 635/667 nm fluorescence, primary screen (AID 1150); settings: COS7 hTOR1A mutant lysate, 635 nm fluorescence, higher = more signal;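 also: score pools 667 nm emission and signal to noise measuring lysate protein binding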
# [19] = system: Sonic hedgehog protein (Shh); test: Sonic hedgehog microarray binding compounds – biochemical, small-molecule microarray, 635/667 nm fluorescence, primary screen (AID 1151); settings: 635 nm fluorescence, higher = more signal;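 also: Shh protein binding to compounds spotted on small-molecule microarray slides; score combines spot fluorescence intensity with signal-to-noise across triplicate slides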
# Chain of Torsin-1A (Homo sapiens) (O14656 whole entry, looked up): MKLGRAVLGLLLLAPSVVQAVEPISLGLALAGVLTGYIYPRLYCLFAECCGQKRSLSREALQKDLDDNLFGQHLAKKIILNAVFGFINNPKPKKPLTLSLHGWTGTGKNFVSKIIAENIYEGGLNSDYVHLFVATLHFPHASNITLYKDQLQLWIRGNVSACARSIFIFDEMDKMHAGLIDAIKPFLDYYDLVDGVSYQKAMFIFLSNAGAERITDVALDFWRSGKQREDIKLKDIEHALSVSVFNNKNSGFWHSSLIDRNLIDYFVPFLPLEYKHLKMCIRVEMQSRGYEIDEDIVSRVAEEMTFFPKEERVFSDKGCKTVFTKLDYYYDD
# Chain of Focal adhesion kinase 1 (Homo sapiens) (Q05397 whole entry, looked up): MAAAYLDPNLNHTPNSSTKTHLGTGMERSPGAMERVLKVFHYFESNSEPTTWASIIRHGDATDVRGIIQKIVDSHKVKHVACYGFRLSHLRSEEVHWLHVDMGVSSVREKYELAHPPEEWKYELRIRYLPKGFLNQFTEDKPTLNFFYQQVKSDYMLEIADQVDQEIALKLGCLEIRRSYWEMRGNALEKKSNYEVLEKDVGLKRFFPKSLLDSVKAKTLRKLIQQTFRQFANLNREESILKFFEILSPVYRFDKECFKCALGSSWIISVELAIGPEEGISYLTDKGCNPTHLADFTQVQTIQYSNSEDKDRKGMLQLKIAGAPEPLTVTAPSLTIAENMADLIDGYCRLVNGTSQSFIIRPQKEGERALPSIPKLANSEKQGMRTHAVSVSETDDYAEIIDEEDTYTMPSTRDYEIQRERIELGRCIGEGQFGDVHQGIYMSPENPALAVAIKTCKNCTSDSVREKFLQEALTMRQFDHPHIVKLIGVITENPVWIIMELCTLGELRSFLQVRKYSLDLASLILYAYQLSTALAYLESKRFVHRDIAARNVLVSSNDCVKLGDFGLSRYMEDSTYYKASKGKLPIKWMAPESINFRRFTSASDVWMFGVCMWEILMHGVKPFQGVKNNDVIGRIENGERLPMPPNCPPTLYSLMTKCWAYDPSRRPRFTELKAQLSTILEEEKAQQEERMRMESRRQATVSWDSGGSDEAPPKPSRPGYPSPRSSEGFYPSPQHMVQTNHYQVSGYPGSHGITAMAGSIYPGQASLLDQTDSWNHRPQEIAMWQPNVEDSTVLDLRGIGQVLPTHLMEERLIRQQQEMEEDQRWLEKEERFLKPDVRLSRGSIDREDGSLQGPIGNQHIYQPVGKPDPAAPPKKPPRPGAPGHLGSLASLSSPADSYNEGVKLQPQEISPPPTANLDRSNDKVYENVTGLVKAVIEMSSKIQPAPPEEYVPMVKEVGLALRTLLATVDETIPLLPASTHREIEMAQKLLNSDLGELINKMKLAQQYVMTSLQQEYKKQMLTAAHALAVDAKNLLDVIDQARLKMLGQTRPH
# Chain of Follistatin (Homo sapiens) (P19883 whole entry, looked up): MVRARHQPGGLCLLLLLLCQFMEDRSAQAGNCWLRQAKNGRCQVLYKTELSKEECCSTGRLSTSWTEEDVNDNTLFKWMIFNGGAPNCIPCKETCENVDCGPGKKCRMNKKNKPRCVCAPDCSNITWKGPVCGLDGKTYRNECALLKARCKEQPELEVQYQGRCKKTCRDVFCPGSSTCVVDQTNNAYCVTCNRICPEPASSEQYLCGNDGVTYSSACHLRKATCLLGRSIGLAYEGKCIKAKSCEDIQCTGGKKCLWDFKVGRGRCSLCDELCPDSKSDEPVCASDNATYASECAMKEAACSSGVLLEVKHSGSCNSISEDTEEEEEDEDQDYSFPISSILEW
# Chain of Fibroblast growth factor 2 (Homo sapiens) (P09038 whole entry, looked up): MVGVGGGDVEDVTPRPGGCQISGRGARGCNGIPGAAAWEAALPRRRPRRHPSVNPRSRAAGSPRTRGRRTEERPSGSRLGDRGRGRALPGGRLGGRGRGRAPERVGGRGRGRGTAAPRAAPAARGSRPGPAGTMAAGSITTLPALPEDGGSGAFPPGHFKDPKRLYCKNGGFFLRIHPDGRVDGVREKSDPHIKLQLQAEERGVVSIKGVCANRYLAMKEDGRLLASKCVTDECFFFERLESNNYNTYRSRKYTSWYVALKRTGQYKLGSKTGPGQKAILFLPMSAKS
# Chain of Luciferin 4-monooxygenase (Photinus pyralis) (P08659 whole entry, looked up): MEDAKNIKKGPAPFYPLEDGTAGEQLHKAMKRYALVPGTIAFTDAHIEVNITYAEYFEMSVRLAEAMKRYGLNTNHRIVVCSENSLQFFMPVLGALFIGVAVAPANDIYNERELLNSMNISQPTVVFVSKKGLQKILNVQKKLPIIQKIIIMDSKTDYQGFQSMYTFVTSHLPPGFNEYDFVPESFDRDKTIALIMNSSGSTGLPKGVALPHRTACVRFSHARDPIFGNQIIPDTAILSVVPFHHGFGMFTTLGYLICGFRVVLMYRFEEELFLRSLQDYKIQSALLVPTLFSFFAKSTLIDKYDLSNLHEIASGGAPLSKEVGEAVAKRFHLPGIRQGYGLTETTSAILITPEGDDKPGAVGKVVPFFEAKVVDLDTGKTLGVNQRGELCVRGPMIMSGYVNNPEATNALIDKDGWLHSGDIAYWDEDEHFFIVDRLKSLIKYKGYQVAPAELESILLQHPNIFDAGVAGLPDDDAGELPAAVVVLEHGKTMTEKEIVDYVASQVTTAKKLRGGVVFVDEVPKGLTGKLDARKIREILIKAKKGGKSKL
# Chain of Streptavidin (Streptomyces avidinii) (P22629 whole entry, looked up): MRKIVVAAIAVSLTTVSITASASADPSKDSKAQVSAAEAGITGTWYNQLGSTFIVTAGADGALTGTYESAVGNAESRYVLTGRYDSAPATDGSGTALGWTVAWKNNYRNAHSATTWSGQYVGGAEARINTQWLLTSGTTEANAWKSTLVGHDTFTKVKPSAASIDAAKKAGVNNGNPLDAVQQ
SMILES,composite z-score [1],composite z-score [2],composite z-score [3],composite z-score [4],composite z-score [5],composite z-score [6],z-score [7],composite z-score (Lefty1),composite z-score [8],z-score [9],composite z-score [10],z-score [11],z-score [12],z-score [13],z-score [14],composite z-score [15],composite z-score [16],composite z-score (Torsin-1A (Homo sapiens) [17]),composite z-score (Torsin-1A (Homo sapiens) [18]),composite z-score [19]
CC[C@H]1C2=C3C(CC[C@H]4C(OCc5ccc(F)cc5C(F)(F)F)OC[C@](C)([C@@H]34)N(C(=O)OC(C)(C)C)C2)C2COC(=O)OCC21 (stereo not given in full),0.0812,1.17,1.55,0.979,0.432,-1.39,1.86,-0.233,0.688,-0.198 (inactive),0.0641,-2.57 (inactive),0.265 (inactive),0.576 (inactive),0.204 (inactive),1.44,0.0003,0.246,0.666,0.0392
O=C1C2C=CC(C(O)c3cc(C(F)(F)F)cc(C(F)(F)F)c3)N(Nc3ccc([N+](=O)[O-])cc3)C2C(=O)N1c1ccccc1 (stereo not given),0.338,1.24,0.681,1.02,1.05,0.4,-0.953,0.953,0.599,0.833 (inactive),0.553,-4.58 (inactive),-0.0376 (inactive),1.63 (inactive),-0.303 (inactive),1.02,0.358,0.621,0.428,0.74
CN1C(=O)C2C=CC(C(O)Cc3ccccc3)N(N(c3ccccc3)c3ccccc3)C2C1=O (stereo not given),0.548,1.17,0.293,0.331,0.307,-0.622,0.54,-0.0212,0.201,-0.397 (inactive),0.0159,0.443 (inactive),-0.597 (inactive),0.264 (inactive),0.6 (inactive),2.18,0.191,0.0867,0.25,-0.572
CC(C)OC(=O)CC(=O)CC(O)c1cccc(C#N)c1 (stereo not given),0.797,0.828,0.763,0.974,0.102,-0.51,0.67,-0.0714,0.841,1.2 (inactive),0.167,-2.13 (inactive),-0.461 (inactive),-0.63 (inactive),-0.291 (inactive),1.35,0.0841,0.863,1.97,-0.206
C[C@]12C(=O)N(CCCCCCO)[C@@H]3C(=O)N(c4ccc(Cl)cc4)CC=CC31O[C@@H]1/C=C\CCCOC(=O)C12 (stereo not given in full),0.0039,-0.401,0.657,-2.42,-0.448,-1.12,0.846,-0.408,0.608,-1.64 (inactive),-0.143,-0.0337 (inactive),-1.5 (inactive),0.0686 (inactive),-0.475 (inactive),-0.781,-0.104,-1.38,-0.825,0.128
COC(=O)C1(Cc2ccccc2)C=C2C(=C(c3ccccc3)C(=O)C2C)CN1 (stereo not given),1.76,1.11,-0.0788,0.152,-0.111,0.404,0.408,-0.586,0.943,1.98 (inactive),2,-0.541 (inactive),0.125 (inactive),1.15 (inactive),0.465 (inactive),0.509,0.862,0.0676,0.47,-0.525
CC=CC(O)C1C=CC2C(=O)N(C)C(=O)C2N1Nc1ccc([N+](=O)[O-])cc1[N+](=O)[O-] (stereo not given),2.66,-0.935,0.247,-1.22,-0.0096,-0.582,0.533,0.0657,-0.0025,-0.419 (inactive),-0.449,1.01 (inactive),-0.658 (inactive),-0.136 (inactive),0.71 (inactive),-0.118,-0.128,0.316,-0.297,-0.144
COC(=O)[C@@]1(Cc2ccc(F)cc2)[C@H]2c3cc(C(=O)N4CCCC4)n(CCc4c[nH]c5ccc(OC)cc45)c3C[C@H]2CN1C(=O)c1ccccc1,2.4,1.22,2.48,0.845,0.685,0.6,-1.17,0.385,0.977,1.64 (inactive),1.51,-4.66 (inactive),-0.23 (inactive),0.0041 (inactive),-0.556 (inactive),1.53,1.62,0.844,0.736,0.0332
C[C@@H](OCc1ccccc1)C1NC(=O)[C@@]23C(=O)N[C@@H](Cc4ccccc4)C2[C@H](C)[C@@]2(C)O[C@H]2C3/C=C/C/C=C\CNC(=O)CNC1=O (stereo not given in full),0.413,-0.668,0.193,-2.57,-0.237,-0.113,-0.777,-0.339,-1.08,0.196 (inactive),-0.556,-2.16 (inactive),-0.295 (inactive),-0.962 (inactive),-0.88 (inactive),-0.918,-0.105,0.333,-0.104,1.24
CO[C@H]1O[C@H](CO)[C@@H](OC(=O)c2ccc(Br)cc2)[C@@H]2OC(=O)[C@@H](Cc3ccc4ccccc4c3)C/C=C/C[C@H](Cc3ccc4ccccc4c3)C(=O)O[C@@H]12,1.4,1.2,0.337,-0.216,0.395,-0.311,1.59,-0.345,0.691,-1.28 (inactive),0.18,-2.88 (inactive),0.4 (inactive),0.139 (inactive),-0.433 (inactive),0.48,-0.103,0.0121,0.625,-0.219
C=CCN1Cc2ccccc2C[C@@]2(N=C(c3ccc(OCCCO)cc3)O[C@H]2c2ccccc2)C1=O,0.69,1.24,0.649,0.801,0.749,0.955,0.943,0.0744,0.98,-0.668 (inactive),0.762,-5.03 (inactive),-0.8 (inactive),-0.23 (inactive),-1.51 (inactive),0.0967,0.0471,0.233,0.983,1.05
O=C(O)[C@H](Cc1ccccc1)n1cc(-c2ccccn2)nn1,0.908,0.585,0.19,0.919,0.676,0.0069,-0.47,0.5,0.425,1.01 (inactive),0.0676,-0.437 (inactive),-0.0406 (inactive),0.688 (inactive),-0.377 (inactive),0.303,-0.0645,0.307,0.407,0.506
